Inconclusive results are not listed. Unmarked numbers belong to inactive results. Calls come from the whole dose curve; as a rule, active = well fitted inhibition curve with a large enough effect; inconclusive = small, poorly fitted or top-dose-only effect; inactive = no such curve, though single readings can be large or run the other way.

The test is described as follows: Counterscreen qHTS assay for inhibitors of N-terminal methyltransferase 1 (NTMT1): SPKRIA Counterscreen Assay. As to conditions: biochemical qHTS; series mostly up to 99.2 µM; activity change, negative = inhibition: at the top concentration. An excerpt: Assay Submitter (PI): Rong Huang Ph.D,
Purdue University, West Lafayette, IN 47907
The N-terminal methytransferase 1 is the first methyltransferase that methylates protein alpha-N-amines and plays an important role in regulating cell mitosis, chromatin interactions and DNA repair. It is observed to be over-expressed in various cancer patient tissues like malignant melanoma and colorectal cancer tissues. Knockdown of NTMT1 in cancer cells causes cell mitotic defects and enhances sensitivity to DNA damaging chemotherapeutics. […] These critical cellular processes in which NTMT1 is implicated, coupled with emerging links to cellular dysfunction, strengthen the inference that NTMT1 is a compelling novel anticancer target. Progress have been made in understanding the molecular properties of NTMT1 and the biological consequences of protein alpha-N-terminal methylation, but there are no specific small molecule probes available for NTMT1 to fully characterize its MTase activity. To address this unmet need, a panel of assay is created and established to enable quantitative high-throughput screening (qHTS) for novel, potent, and selective small molecule NTMT1 inhibitors. Two orthogonal qHTS that use different reagents (ThioGlo vs. MTaseGlo) are developed for primary robotic screening against the NCATS chemical library of more than 400,000 small molecules. Identified inhibitors are reacquired, validated, and further characterized.
MTaseGlo Assay is a luminescence screen that measure the activity of methyltransferases based on the reaction product S-adenosyl homocysteine (SAH). The substrate SAM is converted to SAH upon enzyme activation. MTase-Glo reagent and detection solution convert SAH to ATP and measure the light from the luciferase reaction. Nicotinamide N-methyltransferase (NNMT) is a cystolic enzyme that catalyzes the transfer of a methyl group from the co-factor SAM onto the substrate, nicotinamide (NA) to form 1-methyl-nicotinamide (MNA) and SAH. NNMT MTaseGlo assay is used as a counterscreen to evaluate selectivity of identified inhibitors.
SPKRIA and Ac-RCC-10 control is provided by the Huang laboratory.
PROTOCOL TABLE; SEQUENCE No. (e.g., 1, 2, 3, etc.); […] (e.g., Cells, Incubation, Reagent, etc.); VALUE; DESCRIPTION
1; Reagent; 3 uL; dispense assay buffer.
2; Compound; 23 nL; pin compounds and control into the assay plate.
3; Time; 15 min; room temperature incubation.
4; Reagent; 1 uL; dispensed [4x] substrate or buffer.
5; Time; 30 min; incubate at room temperature.
6; Reagent; 1 uL; dispense MTase-Glo Reagent (R).
7; Time; 30 min; incubate at room temperature.
8; Reagent; 5 uL; dispense [1x] MTase-Glo Detection Solution to allow for ADP to be converted to ATP.
9; Centrifugation; 1,000 RPMs; assay plates were centrifuged.
10; Incubation; 30 min; room temperature.
11; Detection; Luminescence; ViewLux plate reader (clear filter, 10 second exposure).
NOTES (numbers refer to Sequence numbers above; values are from representative experiments)
1; Dispense the assay buffer into Greiner 1536-well black / solid bottom assay plate (Greiner Bio One, Monroe, NC).
2; Pin control inhibitor Ac-RCC1-10 at a final concentration range of 234 nM to 143 uM using a Wako Pin Tool (Wako Automation USA) equipped with a 1536-slotted pin array (Wako Automation, Richmond, VA). Pin compound library into the assay plates (columns 5 - 48) at a final concentration range of 97 nM to 250 uM.
3; Incubate the assay plates at room temperature.
4; Dispense 1 uL of substrate SPKRIA solution (final concentration 1 uM) or 1 uL buffer was added to the wells bringing the final assay volume to 4uL. The assay plate was covered with metal lids.
5; Incubate the assay plate at room temperature.
6; Dispense 1 uL of 5x MTase-Glo Reagent in the assay plate.
7; Incubate at room temperature to allow for SAH to be converted to ADP
8; Dispense 5 uL of 5x MTase-Glo Detection Solution in the assay plate to allow for ADP to be converted to ATP.
9; Assay plates were centrifuged for 15 seconds.
[…]
On the technique in general: Counterscreens check selectivity or assay interference.
In the case of `C[C@H](N)C(=O)c1ccccc1`, the “activity change, negative = inhibition” value was -17.5% [at 251 µM].

On to `CCc1cc(OC)c(C[C@H](C)N)cc1OC`, for which the “activity change, negative = inhibition” value was -7.41% [at 204 µM].

Turning to `CN(C)CCc1c[nH]c2cccc(O)c12`, the “activity change, negative = inhibition” value was -10.5% [at 204 µM].

With `CC[C@]1(O)CC[C@H]2[C@@H]3CCC4=CCCC[C@@H]4[C@H]3CC[C@@]21C`, the “activity change, negative = inhibition” value is -1.58%.

On to `C[C@@H]1CC2=CC(=O)CC[C@@H]2[C@H]2CC[C@@]3(C)[C@@H](CC[C@]3(C)O)[C@@H]21`, for which the “activity change, negative = inhibition” value is -13.2%.

For `C=CC[C@]1(O)CC[C@H]2[C@@H]3CCC4=CC(=O)CCC4=C3C=C[C@@]21C`, the “activity change, negative = inhibition” value was 4.78%.

`C[C@]12CC[C@H]3[C@@H](CCC4=CC(=O)CC[C@@H]43)[C@@H]1CC[C@@H]2O`: the “activity change, negative = inhibition” value was -10.8%.

Turning to `C[C@]12CCC(=O)C=C1CC[C@@H]1[C@@H]2CC[C@@]2(C)[C@H]1CC[C@]2(C)O`, the “activity change, negative = inhibition” value was -3.68%.

These data come from PubChem BioAssay AID1645879 (National Center for Advancing Translational Sciences (NCATS), 2021).
